Measured values: PubChem BioAssay

What was measured:
[1] = tested on: Botulinum neurotoxin type F light chain protease (Clostridium botulinum); experiment: Clostridium botulinum type F light chain protease inhibitors, microsphere substrate cleavage, validation (AID 588459); conditions: multiplex microsphere protease substrate cleavage assay, flow cytometry; at 10 µM; hits give high values
[2] = molecular target: Botulinum neurotoxin type A (Clostridium botulinum) (UniProt P0DPI0); experiment: BoNT/A light chain protease inhibitors, biochemical, multiplex microsphere flow cytometry, validation set (AID 588460); conditions: at 10 µM, hits give high values
[3] = molecular target: Lethal factor (Bacillus anthracis) (UniProt P15917); experiment: Bacillus anthracis lethal factor inhibition, microsphere flow cytometry protease assay, validation at 10 µM (AID 588461); conditions: multiplex microsphere protease cleavage assay, hits give high values

Measured: inhibition

CCc1ccc2oc(=O)cc(CN3CCC(C)CC3)c2c1
inactive: [1] 5.5% | [2] 0.8% | [3] 1.4%

O=C(NCCO)c1ccc2[nH]c3ccccc3c2c1
inactive: [1] 0.6% | [2] 0.1% | [3] 5.3%

Cc1cc(O)c(C(=O)Cc2csc(C)n2)c(O)c1
inactive: [1] -5.7% | [2] -2.4% | [3] 0.7%

COc1ccc(CC(=O)c2c(O)cc(O)cc2O)cc1OC
inactive: [1] 0% | [2] 1.7% | [3] -2.8%

COc1ccc(CCN2CCC(Nc3nc4ccccc4n3Cc3ccc(F)cc3)CC2)cc1
inactive: [1] -1.8% | [2] 0.4% | [3] 1.2%

COc1ccc(NC(=O)C2CSC3c4ccccc4C(=O)N23)cc1 (stereo not drawn)
inactive: [1] -0.5% | [2] -0.2% | [3] -3.8%

COc1ccc2c(c1)[nH]c1c(=O)n(Cc3ccccn3)cnc12
inactive: [1] 3.9% | [2] -1% | [3] -4.7%

CC(C)c1ccc2[nH]c3c(c2c1)CCCC3=O
inactive: [1] 0.3% | [2] -0.8% | [3] -3.4%

Nc1[nH]c(=O)ncc1F
inactive: [1] 1.1% | [2] -0.5% | [3] 0%

COc1ccc(N2C(=O)C3CCCN3C2=O)cc1 (stereo not drawn)
inactive: [1] 1.8% | [2] 0.4% | [3] -0.1%

CC(=O)OCC(=O)[C@H]1CC[C@H]2[C@@H]3CC=C4C[C@@H](O)CC[C@]4(C)[C@H]3CC[C@]12C
inactive: [1] -1.9% | [2] -1.3% | [3] -7.4%

Cc1[nH]c2ccccc2c1/C=C/c1nc2ccccc2c(=O)n1CCO
inactive: [1] 0% | [2] -0.4% | [3] 0.2%

Cc1ccccc1C(=O)NNc1ncnc2c1cnn2C
inactive: [1] 3.1% | [2] -0.7% | [3] 1.7%

COc1ccccc1Oc1c(C)oc2c(CN3CCN(CCO)CC3)c(O)ccc2c1=O
inactive: [1] -2.3% | [2] -1.2% | [3] 1.4%

O=C(O)CCCCCNC(=O)Nc1ccc2c(c1)OCCO2
inactive: [1] 1.3% | [2] -1.4% | [3] -10.1%

CC(=O)C1=C(O)C(=O)OC1c1ccc(C)cc1 (stereo not drawn)
inactive: [1] 9.7% | [2] 1.4% | [3] -4.5%

NC(N)=NC(=O)Cc1c(Cl)cccc1Cl
inactive: [1] -3.3% | [2] -1.8% | [3] -3.1%

Cc1ccc2c(c1)C1CN(C)CCC1N2S(=O)(=O)c1ccc(Oc2ccc([N+](=O)[O-])cc2)cc1 (stereo not drawn)
inactive: [1] 2.6% | [2] 0.4% | [3] 8.4%

COc1cccc(OCc2cc(C3Nc4ccccc4C(=O)N3Cc3ccco3)ccc2OC)c1 (stereo not drawn)
inactive: [1] -1% | [2] 0.9% | [3] -2.1%

Cn1c(=O)c2c(ncn2Cc2ccccc2)n(C)c1=O
inactive: [1] 3.3% | [2] 3% | [3] 7.6%

CC1(C)CC(=O)c2c(nc3ccccc3c2N)C1
inactive: [1] 1% | [2] -0.5% | [3] 7.9%

O=C(Oc1ccccc1)Oc1ccc2c(c1)oc(=O)c1ccccc12
inactive: [1] -1.6% | [2] -0.4% | [3] 0.9%

COc1cc(-c2nnc(-c3cccs3)o2)cc(OC)c1OC
inactive: [1] 1.3% | [2] 1.7% | [3] 4.3%

CC(C)(C)c1ccc(/C=C/C(=O)N2CCCCC2)cc1
inactive: [1] -0.4% | [2] -1.5% | [3] 4.7%

CC(=O)OCC(=O)[C@@]1(O)CC[C@H]2[C@@H]3CCC4=CC(=O)CC[C@]4(C)[C@H]3[C@@H](O)C[C@@]21C
inactive: [1] -3.3% | [2] -3.5% | [3] -5.1%

CC(=O)N[C@@H](CS)C(=O)O
inactive: [1] 5.5% | [2] -0.8% | [3] 2.4%
